This is a sample that favours compounds with a hit; in the whole collection about 12% have one here.
G9a block: qHTS Assay for Inhibitors of Histone Lysine Methyltransferase G9a | G9a H3K9 monomethylation, AlphaScreen, 2 h | 8.8% of 350,000 active | Histone-lysine N-methyltransferase EHMT2 (Homo sapiens), Q96KQ7 | Potency, µM (series often up to 102 µM), usual class: inhibitors; note: nearly all actives have a fitted effect of over 75% in size
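AlphaScreen detection with an anti-monomethyl H3K9 antibody quantified product after a 2 h room-temperature reaction containing 500 nM biotinylated H3K9 peptide, 20 µM SAM and 20 nM enzyme, which had been preincubated 15 min with compound.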
L3MBTL1 block: qHTS Assay for the Inhibitors of L3MBTL1; Lethal(3)malignant brain tumor-like protein 1 (Homo sapiens), Q9Y468; AlphaScreen L3MBTL1–H3K9me1 peptide binding; Potency, µM (top dose mostly 57.1 µM), usual class: inhibitors; 0.66% of 230,000 active; note: nearly all actives have a fitted effect of over 60% in size
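AlphaScreen proximity signal between nickel-chelate acceptor and streptavidin donor beads (final 10 ug/mL) reports binding of 50 nM L3MBTL1 to 75 nM biotin-H3 K9me1 peptide; complex incubated with compounds 30 min at room temperature; cefsulodin titration as control.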
JMJD2A Tudor: qHTS Assay for Inhibitors of JMJD2A-Tudor Domain | Lysine-specific demethylase 4A (Homo sapiens), O75164 | AlphaScreen JMJD2A-Tudor / H3K4me3 peptide binding | Potency, µM (series often up to 114 µM), most hits filed as inhibitors | 4.4% of 390,000 active; note: nearly all actives have a fitted effect of over 50% in size
BAZ2B block: qHTS Assay for Inhibitors of BAZ2B. Bromodomain adjacent to zinc finger domain protein 2B (Homo sapiens), Q9UIF8. AlphaScreen BAZ2B-H3K14Ac peptide displacement. Potency, µM (top dose mostly 114 µM), usual class: inhibitors. 4.4% of 360,000 active. AID 504333, 2011; note: nearly all actives have a fitted effect of over 60% in size
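AlphaScreen luminescence quantifies BAZ2B engagement of H3K14Ac peptide; the protein and biotinylated peptide are both at 50 nM final, buffer PBS pH 7.4 with 0.01% Tween-20, all steps at room temperature.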
HP1b binding inh: HTS for Inhibitors of HP1-beta Chromodomain Interactions with Methylated Histone Tails; Chromobox protein homolog 1 (Homo sapiens), P83916; AlphaScreen HP1-beta / biotin-H3K9me3 peptide binding; Potency, µM (highest dose often 114 µM), actives largely listed as inhibitors; 0.56% of 390,000 active; note: nearly all actives have a fitted effect of over 70% in size
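HP1-beta protein (50 nM final) preincubated 30 min at room temperature with biotinylated H3(1-18)K9me3 peptide (50 nM) in PBS pH 7.4, 0.01% Tween-20, then compound added for 30 min. AlphaScreen streptavidin donor/nickel chelate acceptor beads (10 ug/mL final), 30 min dark, luminescence read.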
Sfp inh: qHTS Assay for Inhibitors of Bacillus subtilis Sfp phosphopantetheinyl transferase (PPTase) | 4'-phosphopantetheinyl transferase ffp (Bacillus subtilis), Q9F4F7 | Biochemical Sfp PPTase activity, qHTS | Potency, µM, most hits filed as inhibitors | 3.5% of 310,000 active | AID 1490, 2009;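 note: the enzyme is Sfp with the accession as filed and its product quenches rhodamine fluorescence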
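Compounds were incubated with enzyme (final 15 nM) for 15 min at room temperature before substrate addition started the reaction. Fluorescence at 525 nm excitation, 598 nm emission was recorded immediately and after 30 minutes.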
Each line names hits and unclear results; the compound was inactive in the other large screens. Calls come from the whole dose curve; as a rule, active = well fitted curve in the direction sought with a large enough effect; inconclusive = small, poorly fitted or top-dose-only effect, or another doubt; inactive = no such curve, though single readings can be large; an effect the other way counts as inactive or inconclusive.

CCc1cccc(CC)c1NC(=O)CCS(=O)(=O)c1ccc(Br)cc1	none (no result: L3MBTL1 block, Sfp inh)
COc1ccc(-c2nc3cnc(N(C)C)nc3n(C)c2=O)cc1	none (no result: L3MBTL1 block, JMJD2A Tudor, BAZ2B block, HP1b binding inh)
Cc1ccc(NC(=O)c2cc(-c3ccco3)on2)cc1C	G9a block 50µM, BAZ2B block inconclusive, Sfp inh inconclusive
CCOc1ccc(C2CC(=O)NC(SCC(=O)OC)=C2C#N)cc1 (stereo unspecified)	G9a block 70.8µM (no result: L3MBTL1 block)
Cc1cc(-c2cccnc2)c(C#N)c(SCc2cccc(F)c2)n1	G9a block 40µM, Sfp inh 79µM
Clc1ccc(CSc2nc3ncccc3[nH]2)cc1	none (no result: L3MBTL1 block, Sfp inh)
CC(=O)c1ccc(N2C(=O)C3C(C2=O)C(C(=O)c2ccc(Cl)cc2)N2CCCC32)cc1 (stereo unspecified)	G9a block inconclusive, BAZ2B block inconclusive, Sfp inh 22µM (no result: L3MBTL1 block)
CC(C)C(=O)Nc1cccc(NC(=S)NC(=O)c2ccc3c(c2)OCO3)c1	JMJD2A Tudor 22µM (no result: L3MBTL1 block)
COc1ccc(-n2nnnc2SCC(=O)N2CCOCC2)cc1	none
Cc1sc2ncnc(SCC(=O)NC(=O)NCc3ccco3)c2c1C	G9a block 50µM, L3MBTL1 block inconclusive, BAZ2B block inconclusive
Cc1ccc(S(=O)(=O)NC(=NC(C)C)c2ccccc2)cc1	none
COc1ccc(CNC(=O)c2ccc3c(c2)N(C)C(=O)CS3=O)cc1 (stereo unspecified)	Sfp inh 45µM
CCCc1cc(C(N)=O)c(NC(=O)c2cc(C)on2)s1	G9a block inconclusive, Sfp inh 32µM (no result: L3MBTL1 block)
O=C(N/N=C/c1ccc(Cl)cc1Cl)c1ccc(-n2cnnn2)cc1	none (no result: Sfp inh)
COc1ccc2[nH]c(-c3cccc(F)c3)cc(=O)c2c1	G9a block inconclusive
CCc1cccc(N2C(=O)N(Cc3c(F)cccc3Cl)c3ccccc3S2(=O)=O)c1	none (no result: L3MBTL1 block, Sfp inh)
COc1cc(OC)c(/C=N/NC(=O)c2ccc(NC(C)=O)cc2)cc1Br	none
CC(=O)N1CCc2c(sc3c2c(=O)n(-c2ccccc2)c(=O)n3CC(=O)c2ccc(Cl)cc2)C1	none (no result: L3MBTL1 block, Sfp inh)
CCOC(=O)Cn1c(=O)n(C2CCCCC2)c2nc(-c3ccc(CC)cc3)nc(C(N)=O)c21	none (no result: L3MBTL1 block, Sfp inh)
COc1ccc(OC)c(C(c2nnnn2CCc2ccccc2)N2CCN(c3ccccc3)CC2)c1 (stereo unspecified)	none
Cc1cccc(N=C2NN=C(c3c(C)[nH]c4ccccc34)CS2)c1	G9a block inconclusive, JMJD2A Tudor 44.7µM, BAZ2B block inconclusive, Sfp inh 39.8µM
Cc1ccc2c(c1)c1c3n2CCN(CCC(=O)O)C3CCC1 (stereo unspecified)	G9a block 44.7µM, BAZ2B block inconclusive
O=C1C(Cl)=C(NCCN2CCCCC2)C(=O)c2ccccc21	G9a block 50µM, JMJD2A Tudor inconclusive, BAZ2B block inconclusive (no result: L3MBTL1 block)
Oc1ccccc1C=NNC(=S)NN=Cc1ccccc1O	JMJD2A Tudor 20µM (no result: G9a block, L3MBTL1 block, BAZ2B block, Sfp inh)
CCN(CC)S(=O)(=O)c1ccc(N2CCOCC2)c(NS(=O)(=O)c2cccs2)c1	none (no result: Sfp inh)
CCc1ccc2oc(C(=O)N(Cc3cccc(Cl)c3)Cc3ccco3)c(C)c2c1	none (no result: L3MBTL1 block, Sfp inh)
Cc1ccc(CCNC(=O)C23CN(Cc4ccccc4)CC2C(c2cccc([N+](=O)[O-])c2)=NO3)cc1 (stereo unspecified)	G9a block inconclusive
O=C(COc1ccc(Br)cc1)Nc1cccc2cccnc12	none (no result: L3MBTL1 block, Sfp inh)
O=C(O)c1ccccc1NC(=S)NC(=O)c1sc2ccccc2c1Cl	G9a block 10µM, JMJD2A Tudor inconclusive, Sfp inh 45µM (no result: L3MBTL1 block)
Cc1ccc(NC(=O)C2CCN(S(=O)(=O)c3ccc4[nH]c5c(c4c3)CCCCC5)CC2)cc1	none (no result: L3MBTL1 block, Sfp inh)
O=C(CCc1nc2ccccc2c(=O)[nH]1)Nc1ccc(F)c([N+](=O)[O-])c1	G9a block 39.8µM, L3MBTL1 block inconclusive
